Measurements reported in PubChem BioAssay (NCI).
This is part of a sample that, as a whole, favours compounds with a hit. Of some 83,000 tested, about 20% had one in any assay.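 Negative percent growth values reflect cell death: -40 means 40% of the cells present at the start died, and -100 means all died.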 Activity calls are given as the source filed them.

System: SK-OV-3 ovarian
Assay: NCI-60 one-dose screen, 48 h (100 = growth as untreated, 0 = no growth, -100 = all killed)
Details: 10 µM unless noted
Procedure: Growth inhibition of the SK-OV-3 human tumor cell line is measured as a screen for anti-cancer activity. Cells are grown in 96 well plates and exposed to the test compound for 48 hours. Compounds are tested at a single concentration, which is 10^-5 M for most compounds. The reported endpoint is percent growth (GI% or GIPRCNT), where numbers from 0 - 100% represent growth inhibition, and numbers from -100% - 0 represent cell death. For example, a value of 40 represents 60% growth inhibition. A value of 0 means no net growth occurred over the course of the experiment. A value of -40 indicates 40% of cells at the beginning of the experiment died by the end of the experiment. A value of -100 means all cells are dead at the end of the experiment.
NCI-60 Human Tumor Cell Lines Screen was performed using the standard one-dose NCI protocol, which is described in more detail at https://dtp.cancer.gov/discovery_development/nci-60/default.htm.
Compounds with GIPRCNT values below 10 were considered active. Activity score was based on GIPRCNT using the following formula: […]
Score is 0 for GIPRCNT values of 100 or above, 50 for GIPRCNT values of 0, and 100 for GIPRCNT values of -100.

| Compound | growth |
| --- | --- |
| Cc1ccc(S(=O)(=O)c2nc(S(=O)(=O)c3ccc(C)cc3)c(N3CCN(C)CC3)s2)cc1 | 124% (inactive) |
| COc1cccc(-c2c(C#N)c(-c3ccc(Cl)cc3)nc3n[nH]c(-c4ccc(Cl)cc4)c23)c1 | 43.9% (inactive) |
| COc1ccc(C(=O)/C=C/c2cccc(Cl)c2Cl)cc1S(N)(=O)=O | 43.3% (inactive) |
| CC(=O)Nc1ccc(-c2cn(-c3cccc(C(=O)Nc4ccc(N5CCN(C)CC5)cc4)c3)nn2)cn1 | 93.8% (inactive) |
| O=C(Cn1c2c(sc1=O)[C@H]1[C@@H](O)[C@@H](O)[C@H](O)[C@@H]1CS2)N1CCOCC1 | 94.1% (inactive) |
| O=c1[nH]c2ccc(Cl)cc2cc1CSc1nccc(-c2ccc(Cl)cc2)n1 | 69.2% (inactive) |
| O=c1[nH]c2ccccc2cc1CSc1cccc(Nc2nccc(-c3ccc4ccccc4c3)n2)c1 | 115% (inactive) |
| COc1c(F)ccc(C(=O)Nc2ccc3nc(NC(=O)C4CCCN(S(=O)(=O)c5cccc(Br)c5)C4)sc3c2)c1F (stereo not given) | 112% (inactive) |
| Cn1cc(-c2nc(N)nnc2-c2c[nH]c3ccc(F)cc23)c2cc(Br)cnc21 | 19.8% (inactive) |
| O=C(N/N=C/c1ccc(-c2ccc(O)cc2)o1)c1[nH]c2ccc(Br)cc2c1-c1ccccc1 | 19.6% (inactive) |
| CCCCSc1nc(NCCc2c[nH]c3ccccc23)c(C#N)c(-c2ccccc2)n1 | 76.6% (inactive) |
| CC(=O)Nc1ccc(-n2cnc3cc(-c4ccc(O)cc4)ccc32)cc1C(F)(F)F | 56.3% (inactive) |
| COc1ccc(NC(=O)Nc2ccc(OCc3ccc(F)cc3)cc2)cc1 | 76.2% (inactive) |
| Cc1ccc2c(N)c(C(=O)Nc3ccc(OC(F)(F)F)cc3)sc2n1 | 68.2% (inactive) |
| CC1[C@H]2[C@H](C[C@H]3[C@@H]4CC=C5c6sc(Nc7ccccc7F)nc6CC[C@]5(C)[C@H]4CC[C@@]32C)O[C@]12CC[C@@H](C)CO2 (stereo not given in full) | -19.5% (active) |
| COc1ccc(NC(=O)[C@H](C)N)cc1C(=O)Nc1cccc(C2CC(=O)c3c(cc(OC)c(OC)c3OC)O2)c1 (stereo not given in full) | 146% (inactive) |
| COc1cc2oc(-c3cccc(NC(=O)[C@H](CC(N)=O)NC(=O)OC(C)(C)C)c3)cc(=O)c2c(OC)c1OC | 140% (inactive) |
| Cc1ccc(C(=O)NN2C(=O)/C(=C/C=C/c3ccc([N+](=O)[O-])o3)SC2=S)cc1 | -78.1% (active) |
| CN1CCN(c2ccc3c(c2)nc(NNC(=O)c2cnccn2)c2cccn23)CC1 | -51.3% (active) |
| CCCSc1nc(NCCc2c[nH]c3ccccc23)c(C#N)c(-c2ccc(F)cc2)n1 | 72.3% (inactive) |

| Compound | growth |
| --- | --- |
| Cc1ccc(C(=O)CSc2nc3ccc(C)cc3c(=O)n2-c2ccc(F)cc2)cc1 | 54.9% (inactive) |
| COc1ccc2oc3c4[nH]c5ccccc5c4c4c(c3c2c1)C(=O)N(C(=O)OC(C)(C)C)C4=O | -25.3% (active) |
| Cc1cc2c(cc1Cl)C(=O)/C(=C/c1ccc(F)cc1)O2 | 100% (inactive) |
| Cc1cc(C)cc(C(=O)Nc2cccc(-c3cn(-c4ccc(S(N)(=O)=O)cc4)nn3)c2)c1 | 9.56% (active) |
| C=CC(=O)Nc1ccc(C)c(Oc2ccc(Cl)cc2)c1 | 77.4% (inactive) |
| CC(C)C(C(=O)O)n1c(O)c(/C=C2/C=c3cc4c(cc3=NC2=O)OCO4)sc1=S (stereo not given) | 129% (inactive) |
| COc1ccc(NC(=O)Cn2c(O)c(N=Nc3ccc(S(N)(=O)=O)cc3)c3ccccc32)cc1 | 30.3% (inactive) |
| N/C(=N\c1nc2ccccc2s1)NC(=O)Nc1ccccc1Br | -6.97% (active) |
| C=C1CC[C@@H]2[C@]3(C)COC(c4cn(-c5ccccc5)nc4-c4cccc([N+](=O)[O-])c4)O[C@@H]3CC[C@@]2(C)[C@@H]1C/C=C1/C(=O)OC[C@H]1O (stereo not given in full) | 93% (inactive) |
| COc1cccc(COc2ccc(NC(=O)Nc3ccc(Cl)c(C(F)(F)F)c3)cc2)c1 | 35.6% (inactive) |
| O=C1CC(Sc2n[nH]c(-c3ccncc3)n2)C(=O)N1c1ccc(Br)cc1 (stereo not given) | 108% (inactive) |
| OCNc1ccc(-n2cnc3cc(-c4ccc(O)cc4)ccc32)cc1C(F)(F)F | 54.7% (inactive) |
| O=C(c1ccccc1)c1ccc2nc(-c3ccc(F)cc3)[nH]c2c1 | 74% (inactive) |
| Brc1ccc(N/N=C/c2c[nH]c3ccc(Br)cc23)nc1 | -12.7% (active) |
| NS(=O)(=O)c1ccc(CCNC(=O)CSc2ccc(-c3ccc(Br)cc3)nn2)cc1 | 73% (inactive) |
| Cn1cc(-c2cc3nc(-c4c[nH]c5ccc(Br)cc45)cc(N)n3n2)c2ccccc21 | -66.5% (active) |
| Nc1nnc(-c2c[nH]c3ncc(Br)cc23)c(-c2c[nH]c3ccc(F)cc23)n1 | 80.5% (inactive) |
| N#Cc1c(NCc2ccccc2)n[nH]c1Nc1ccccc1 | 68% (inactive) |
| CC1=C(C(=O)c2ccccc2)C(c2cccc3ccccc23)n2c(nc3ccccc32)N1 (stereo not given) | 57.4% (inactive) |
| Cc1c(C(=O)NNC(=O)c2ccc(Cl)cc2)nnn1-c1ccc(Cl)cc1 | 82.3% (inactive) |
